This excerpt belongs to a sample that is enriched for hits.
ALOX12 inh = inhibitors of human 12S-lipoxygenase ALOX12; P18054; purified 12hLO, xylenol orange hydroperoxide absorbance; Potency, µM (highest dose often 108 µM), for the others: at the highest dose activity change, negative = inhibition, most hits filed as inhibitors; actives 1.1% (n = 580,000); also: potency is read from the fitted curve at half-maximal effect
Target sequence (P18054 whole entry, looked up): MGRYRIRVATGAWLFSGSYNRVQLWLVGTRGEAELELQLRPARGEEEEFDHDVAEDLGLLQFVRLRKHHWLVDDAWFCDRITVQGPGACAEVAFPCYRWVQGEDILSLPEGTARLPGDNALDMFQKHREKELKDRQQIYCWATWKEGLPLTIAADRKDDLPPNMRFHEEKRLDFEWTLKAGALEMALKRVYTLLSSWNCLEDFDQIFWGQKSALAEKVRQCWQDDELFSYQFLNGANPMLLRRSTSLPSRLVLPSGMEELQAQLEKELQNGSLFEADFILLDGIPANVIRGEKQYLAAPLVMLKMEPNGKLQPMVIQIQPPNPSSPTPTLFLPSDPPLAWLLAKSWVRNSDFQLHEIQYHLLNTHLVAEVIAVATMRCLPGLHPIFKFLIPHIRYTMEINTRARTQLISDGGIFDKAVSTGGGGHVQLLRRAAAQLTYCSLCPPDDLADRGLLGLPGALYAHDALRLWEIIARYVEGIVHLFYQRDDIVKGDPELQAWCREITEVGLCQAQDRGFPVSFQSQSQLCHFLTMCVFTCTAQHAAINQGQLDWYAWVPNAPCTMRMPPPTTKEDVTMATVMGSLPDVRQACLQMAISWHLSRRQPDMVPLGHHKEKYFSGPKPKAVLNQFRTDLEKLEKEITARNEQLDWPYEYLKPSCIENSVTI
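Purified human 12hLO (150 nM final) in 25 mM Hepes, 0.01% Triton X-100, pH 7.0 was preincubated 15 min at room temperature with compound. Then 40 uM arachidonic acid was added, 30 min. Hydroperoxide was read by Fe-XO absorbance ratio 573/405 nm.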
DT40 TDP1 CPT = DT40-hTDP1 cell growth loss with CPT | Potency, µM (highest dose often 46.2 µM), for inactives: at the top dose activity change, negative = growth inhibition, usual class: inhibitors | actives 12% (n = 420,000) | chicken DT40 Tdp1-/-;hTDP1 cells + 20 nM CPT, ATP luminescence, 48 h | AID 686979; also: potency is read from the fitted curve at half-maximal effect; nearly all actives have a fitted effect of over 55% in size
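Cell growth measured by CellTiter-Glo luminescence after a minimum 48 h, 37 C compound exposure with 20 nM CPT in Tdp1-knockout DT40 cells stably expressing hTDP1, seeded 400/well; qHTS titration format.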
TDP1 cell noCPT = qHTS for Inhibitors of human tyrosyl-DNA phosphodiesterase 1 (TDP1): qHTS in cells in absence of CPT. Potency, µM (top dose mostly 46.2 µM), without a hit: at the top dose activity change, negative = growth inhibition, actives largely listed as inhibitors. DT40 Tdp1-/- hTDP1 cells, no CPT, ATP luminescence, 48 h. actives 15% (n = 420,000); also: potency is read from the fitted curve at half-maximal effect; nearly all actives have a fitted effect of over 55% in size
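Luminescent ATP content (CellTiter-Glo) served as the growth readout. Knockout chicken DT40 cells expressing human TDP1 were exposed to compounds without camptothecin for a minimum 48 hr at 37 °C.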
IL-1B inflam inh = blocks inflammasome-driven IL-1 beta release; THP-1 LPS/ATP IL-1B secretion, AlphaLISA, 16 h; hits give low values; activity change, % at 57.5 µM; actives 4.7% (n = 360,000); AID 743279; in the data active = activity change below about -50%; inconclusive = mostly about -30% to -49%
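Secreted IL-1B measured by AlphaLISA bead assay after 16 h compound exposure of THP-1 cells; compounds (final up to 57.5 uM) added 1 h before LPS (250 ng/mL) and ATP (1.25 mM) stimulation; lower signal means less secretion.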
HT1080 IDH1KD tx = HT-1080 IDH1 knockdown cell toxicity (counter line) | HT-1080 IDH1 knockdown viability, ATP luminescence, 48 h | Potency, µM (series often up to 46.1 µM), without a hit: top-dose activity, negative = toxicity, actives largely listed as cytotoxic | actives 2% (n = 360,000) | AID 686971;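 also: potency is read from the fitted curve at half-maximal effect; 0% = DMSO wells and -100% = cell-free medium wells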
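CellTiter-Glo luminescence after 48 h compound exposure at 37 degrees C of IDH1-knockdown HT-1080 cells in 5% FBS RPMI. %Activity scaled between DMSO wells and cell-free media wells, with curves fitted and assigned curve classes.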
HT1080NT lethal = kills 2HG-producing HT-1080-NT fibrosarcoma cells; AID 686970; actives 1.6% (n = 360,000); Potency, µM (highest dose often 46.1 µM), for inactives: at the top dose activity, negative = less viability, most hits filed as cytotoxic; HT-1080-NT fibrosarcoma viability, CellTiter-Glo ATP luminescence, 48 h;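 also: NT is the 2HG producing partner of a matched IDH1 knockdown line; potency is read from the fitted curve at half-maximal effect; 0% = DMSO-treated cells and -100% = media-only wells without cells; nearly all actives have a fitted effect of over 55% in size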
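Compounds were tested in concentration-response format on HT-1080-NT cells for 48 hours at 37 degrees C. Cell viability came from CellTiter-Glo luminescence; curves were classified by r2, response magnitude and activity.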
* = called active by the depositor; i = inactive; ? = inconclusive; . = not tested or not shown; [ ] = dose if it differs, or a comment. Unless noted, calls follow the shape of the dose curve; as a rule, active = well fitted curve in the direction sought with a large enough effect; inconclusive = small, poorly fitted or top-dose-only effect, or another doubt; inactive = no such curve, though single readings can be large; an effect the other way counts as inactive or inconclusive. Unless noted, % is scaled to controls: 0 for no effect and ±100 for the full control effect.

SMILES	ALOX12 inh	DT40 TDP1 CPT	TDP1 cell noCPT	IL-1B inflam inh	HT1080 IDH1KD tx	HT1080NT lethal
Cc1cc(C)c(OCC(=O)Nc2ccccc2N2CCOCC2)c(C)c1	-18.9%	14.1µM*	22.4µM*	-11.0	?	-11.1%
CCCCCCCn1ccc(=N)cc1	0.0%	0.517µM*	0.517µM*	?	?	?
COc1ccc(-c2nc(SC(C)C(=O)NCC3CCCO3)n[nH]2)cc1 (stereo not drawn)	-6.1%	8.2µM*	9.2µM*	37.9	?	?
COCC(=O)N[C@@H]1CN(S(C)(=O)=O)CC[C@@H]1c1nc(C)no1	43.9%	.	.	.	.	.
O=C(NCCNc1ccc([N+](=O)[O-])cc1C(F)(F)F)c1cccc(F)c1	-7.1%	?	20.6µM*	0.0	-27.9%	-15.8%
COc1cccc(Cn2c(=O)c(C)nc3cnc(Oc4cccc(Cl)c4)nc32)c1	?	-32.8%	23.1µM*	.	.	.
O=C(CCCCCCCC(=O)Nc1ccc(C(=O)c2ccccc2)cc1)Nc1ccc(C(=O)c2ccccc2)cc1	39.8µM*	.	.	.	.	.
CS(=O)(=O)c1ccc(S(=O)CC(=O)Oc2ccc(Cl)cc2)c([N+](=O)[O-])c1 (stereo not drawn)	.	1.16µM*	0.581µM*	-98.8*	18.4µM*	23.1µM*
O=S(=O)(Cc1cc(Cl)nc(-c2ccccc2)n1)c1ccccc1	10.1%	-11.7%	?	-69.7*	?	2.0%
C(=C\c1ccccc1)/C=N/Nc1nc(N2CCOCC2)nc(N2CCOCC2)n1	?	-11.0%	?	-7.3	-1.2%	-0.4%
O=C(c1nc(-c2ccc(Cl)cc2)n2c1CCCCC2)N1CCN(c2ccc(F)cc2)CC1	-17.5%	23.1µM*	10.3µM*	.	.	.
O=C(COc1ccc(Oc2ccccc2)cc1)NC1CCS(=O)(=O)C1 (stereo not drawn)	-1.0%	?	?	30.3	-12.5%	?
COc1cc(Cl)ccc1OC1(C)CCN(Cc2ccc3ccccc3c2)C1 (stereo not drawn)	38.9%	?	23.1µM*	12.6	?	?
Cc1cccc(/C=C2/Sc3ccc(C(=O)NCCCN4CCOCC4)cc3NC2=O)c1	-18.8%	.	.	.	.	.
CCN(CC)S(=O)(=O)c1ccc(C(=O)NCCSc2c(-c3ccc(OC)cc3)[nH]c3ccccc23)cc1	10.4%	7.31µM*	3.66µM*	.	.	.
CCC(C)n1c(SCc2ccc([N+](=O)[O-])cc2)nc2ccsc2c1=O (stereo not drawn)	6.0%	23.1µM*	20.6µM*	?	-11.5%	-14.5%
CCOC(=O)C1CCCN(C(=O)CSc2ccc(Br)cc2)C1 (stereo not drawn)	.	13µM*	18.4µM*	-8.4	-5.7%	11.0%
NC(=O)c1ccc2c(c1)S(=O)(=O)c1ccccc1C2=O	i	-26.1%	16.4µM*	16.5	17.0%	13.3%
Cc1cc(-c2csc(N)n2)c(C)n1CCc1ccccc1	?	23.1µM*	?	-1.5	5.5%	0.7%
O=C(CCl)NNC(=O)c1c(O)c2ccccc2[nH]c1=O	8.2%	4.61µM*	5.17µM*	-101.9*	14.6µM*	11.6µM*
Cc1cc(NC(=O)CN2CCN(c3nccs3)CC2)no1	2.5%	.	.	.	.	.
COc1cccc(C(=O)CC2(O)C(=O)Nc3ccc(F)cc32)c1 (stereo not drawn)	0.7%	.	.	.	.	.
c1ccc2nccnc2c1	.	0.794µM*	1.12µM*	.	.	.
COc1ccc(C(=O)NCC(c2ccc(N(C)C)cc2)N2CCOCC2)cc1 (stereo not drawn)	-4.9%	7.31µM*	10.3µM*	.	.	.
Cc1ccc2cc(CN(Cc3cccs3)Cc3nnnn3CC3CCCO3)c(=O)[nH]c2c1 (stereo not drawn)	?	?	?	?	-29.6%	-22.4%
SMILES	ALOX12 inh	DT40 TDP1 CPT	TDP1 cell noCPT	IL-1B inflam inh	HT1080 IDH1KD tx	HT1080NT lethal
NC(Cc1ccccc1)C(=O)N1CCC2(CC1)CN(C(=O)c1ccc(Cl)cc1)CCO2 (stereo not drawn)	9.5%[6.33 µM]	.	.	.	.	.
COc1cccc(Nc2nc(-c3sc(N)nc3C)cs2)c1	?	23.1µM*	?	0.0	24.1%	-5.0%
CC(=O)N1c2ccc(Cl)cc2C2C=CCC2C1c1cccc2ccccc12 (stereo not drawn)	.	23.1µM*	?	?	?	?
Cc1cc(C)nc(SCC(=O)Nc2ccnc3ccccc23)n1	-3.2%	1.64µM*	0.651µM*	?	-13.2%	0.6%
CCN1CCS/C1=C/C=C/C1=[N+](CC)CCS1	.	0.184µM*	0.146µM*	9.5	.	.
Cc1cc(=O)oc2c(C)c3oc(/C(=N/O)c4ccccc4)c(C)c3cc12	2.0%	.	.	.	.	.
COc1ccc(/C=C(/C#N)c2ccccc2F)c(OC)c1	6.8%	.	.	.	.	.
CC(C)C[C@H]1CNC(=S)N1C[C@H]1CCCN1C[C@H](Cc1ccccc1)N1C[C@H](Cc2ccc(O)cc2)N(CC2CCCCCC2)C1=S	39.8µM*	14.6µM*	13µM*	-11.9	14.6µM*	20.6µM*
Cc1cc(Cl)ccc1Nc1nc(NCc2ccc3c(c2)OCO3)nc2nccnc12	0.3%	.	.	.	.	.
COc1ccc(/C=C/C(=O)OCC(=O)Nc2cccc(S(=O)(=O)NC3=NCCCCC3)c2)cc1	1.7%	-16.4%	-20.2%	-69.6*	-0.4%	-1.2%
CC(C)C(=O)Nc1nnc(SCC(=O)Nc2ccc3c(c2)OCCO3)s1	0.7%	4.7%	-28.0%	15.8	11.8%	7.1%
O=C(c1cnc2ccccc2n1)N1CCN(c2ccc(C(F)(F)F)cn2)CC1	-3.6%	-18.8%	-20.1%	44.8	0.4%	4.1%
Cc1ccc2cc(CN(Cc3cccs3)Cc3nnnn3CC3CCCO3)c(=O)[nH]c2c1C (stereo not drawn)	-28.3%	?	18.4µM*	12.0	-6.8%	-0.1%
COc1ccc(-n2nc3c(N4CCCC(C(=O)NCc5cccc(F)c5)C4)nnc(C)c3c2C)cc1 (stereo not drawn)	4.9%	8.2µM*	13µM*	.	.	.

High-throughput results deposited in PubChem BioAssay by National Center for Advancing Translational Sciences (NCATS).
